Mtb bLac sens: beta-lactam sensitization of Mtb H37Rv, H37Rv | M. tuberculosis H37Rv growth with meropenem, percent inhibition | inhibition, % at 25 µM | hit rate 0.27% among 330,000; call rule not given here;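 note: growth measured after seven days incubation then overnight dye step; 0% = bacteria only wells and 100% = bacteria with antibiotic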
SSB-PriA inh: inhibitors of Klebsiella pneumoniae PriA binding to SSB C-terminal tail, primary screen, biochemical, AlphaScreen | PriA–SSB C-terminal tail interaction (Klebsiella pneumoniae) | AlphaScreen SSBct-PriA binding, biotinylated peptide | inhibition, % at 33 µM | hit rate 0.6% among 430,000; in the data active = inhibition mostly above about 37%, no sharp cut-off; inactive = mostly below about 20%;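 note: plate controls were negative control peptide for no effect and reference peptide for full effect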
RecA splice inh: Mtb RecA intein splicing inhibitors, primary screen, biochemical, fluorescence, HTS; AID 2221, 2009; hit rate 0.75% among 290,000; cell-free RecA intein splicing; inhibition, % (no concentration beside the values); in the data active = inhibition above about 30%;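 note: 0% = vehicle wells and 100% = reference inhibitor control wells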
Mtb UGM inh: M. tuberculosis UGM enzyme inhibitors, primary screen, biochemical, fluorescence polarization, single point; purified UGM, fluorescence polarization probe displacement; inhibition, % at 10 µM; hit rate 0.06% among 320,000; in the data active = inhibition above about 10%, passing the limit was not always enough
Target sequence (P9WIQ1 whole entry, looked up): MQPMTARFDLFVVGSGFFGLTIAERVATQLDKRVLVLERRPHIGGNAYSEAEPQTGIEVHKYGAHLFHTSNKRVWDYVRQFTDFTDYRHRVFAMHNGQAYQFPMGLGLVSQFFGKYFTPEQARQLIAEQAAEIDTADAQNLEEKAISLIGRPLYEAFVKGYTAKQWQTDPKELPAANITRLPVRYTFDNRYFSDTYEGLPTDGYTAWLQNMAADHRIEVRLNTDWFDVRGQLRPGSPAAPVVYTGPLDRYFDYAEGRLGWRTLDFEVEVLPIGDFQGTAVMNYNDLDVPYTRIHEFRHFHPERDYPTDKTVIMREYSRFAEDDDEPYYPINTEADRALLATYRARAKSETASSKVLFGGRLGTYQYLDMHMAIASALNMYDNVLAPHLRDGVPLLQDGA
Rv3671c inh: Rv3671c serine protease inhibitors, primary screen, biochemical, fluorescence polarization, M. tuberculosis H37Rv | inhibition, % at 5.96 µM | P9WHR9 | hit rate 0.048% among 320,000 | AID 2606, 2010; in the data active = inhibition above about 38%;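 note: extracellular domain of Rv3671c used as enzyme; 0% = enzyme with DMSO and 100% = no enzyme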
The depositor's hits bear a star; ? = inconclusive; · = no result given; ! = a repeat was not active. Most compounds without a hit are left out; they make up all but 1.1% or so of the library.

SMILES	Mtb bLac sens	SSB-PriA inh	RecA splice inh	Mtb UGM inh	Rv3671c inh
CCOC(=O)c1c(NC(=O)/C=C\C(=O)O)sc(C)c1-c1ccccc1	-7	1	56*	2	5
Oc1cccc2c(-c3nn[nH]n3)ccnc12	1	54*	·	4	3
O=C(CCl)Nc1ccc(N2CCCCCC2)cc1	97	31	48*	-2	6
COc1ccc(-c2cc(=O)c3ccccc3o2)cc1	-5	-2	3	2	-6
CCOc1ccc(CNC(=O)Cn2c(=O)[nH]c3c(-c4ccc(F)cc4)c[nH]c3c2=O)cc1OCC	·	-6	·	·	·
c1ccc(N2CCN(c3nc(NCc4ccco4)c4ccccc4n3)CC2)cc1	99	40*	17	2	2
C/C(=C\c1ccc(N)cc1)c1nc2ccccc2[nH]1	-5	-11	-1	-2	0
CC(C)CC(=O)O/N=C1\C(=O)N(Cc2ccc(Cl)cc2)c2ccc([N+](=O)[O-])cc21	-1	·	11	0	77*
c1ccc(CNc2nc3ccccc3n3cnnc23)cc1	-6	104*	2	0	6
Cc1c(NC(=O)c2ncc(-c3ccc(F)cc3)o2)c(=O)n(-c2ccccc2)n1C	·	5	·	·	·
CCN(CC)C(=O)CC(c1ccc(N(C)C)cc1)c1c(OC)cc(OC)c2c(-c3ccccc3)cc(=O)oc12 (stereo unspecified)	16	48*	14	1	6
CCCCCCSCc1ccc(O)c2ncccc12	·	83*	·	·	·
CN1C(=O)N(CC(=O)Nc2nc(-c3ccccn3)cs2)C(=O)C12CCCCC2	·	101*	·	·	·
C#CCSc1nnc(-c2cccc3ccccc23)o1	100	-87	7	2	-4
COc1ccc(-c2noc(CSc3nc4ccccc4c(=O)n3Cc3cccs3)n2)cc1OC	·	1	·	·	·
CN(C)c1ccc(-c2nc3ccccc3n2CCOc2ccccc2)cc1	·	29*	·	·	·
COC(=O)C1=C(c2ccc(F)cc2OCc2ccccc2)C[C@@H]2CC[C@H]1N2C(=O)NCc1ccc(N(C)C)cc1	-10	46*	·	-3	13
OCc1ccnc2c(O)cccc12	16	87*	-31	0	2
O=C(O)c1ccccc1C(=O)Nc1ccccc1	11	-8	0	-5	1
COc1ccc(-c2csc(/C(C#N)=C\c3ccc(OCC(=O)c4ccccc4)c(OC)c3)n2)cc1OC	·	0	·	·	·
CCN(CC)CCOc1ncnc2c1oc1ccccc12	9	-9	0	-2	13
Cc1noc(-c2cccn3c(CNC(=O)c4ccnn4C)nnc23)n1	·	-1	·	·	·
O=C(CS(=O)(=O)c1ccc(F)cc1)NCCS(=O)(=O)c1ccccc1	4	58*	-1	0	0
C/C(C=NNC(=O)CSc1nnc(SCc2ccc(C)cc2)s1)=C/c1ccco1	·	3	·	·	·
c1ccc(CNc2nc3ccccc3n3cnnc23)nc1	-5	-6	0	4	-1
SMILES	Mtb bLac sens	SSB-PriA inh	RecA splice inh	Mtb UGM inh	Rv3671c inh
CON=Cc1ccc(N2CCCC2)c([N+](=O)[O-])c1	·	39*	·	·	·
CC(=O)NC1C(=O)N(CCN2CCOCC2)c2ccc(F)cc21 (stereo unspecified)	4	-1	41*	-3	·
OCCN(Cc1cccnc1)Cc1ccccn1	·	42*	·	·	·
O=[N+]([O-])c1cc(Cl)c(O)c2ncccc12	·	86*!	6	·	·
COC(CNC(=O)C1CC=CCC1)c1ccc(C)s1 (stereo unspecified)	·	-5	·	·	·
COCc1[nH]nc2c1C(c1ccccc1F)C(C#N)=C(N)O2 (stereo unspecified)	-2	-13	35*	3	-10
Cc1ccc(SCc2[nH]nc3c2C2(C(=O)Nc4ccc([N+](=O)[O-])cc42)C(C#N)=C(N)O3)cc1 (stereo unspecified)	22	17	12	0	-3
Nc1ccccc1Nc1ccncc1[N+](=O)[O-]	2	-11	·	0	-8
CCOC(=O)c1c(NC(=O)/C=C/C(=O)O)sc(C)c1-c1ccc(C(C)(C)C)cc1	6	7	·	-3	-22
Cc1ccc(OCCCC(=O)Nc2nc(C)c(C)s2)c(C)c1	·	5	·	·	·
Cn1c2c(c(=O)n(C)c1=O)[C@@]1(C(=O)Nc3ccccc31)C(C#N)=C(N)O2	0	-1	34*	0	5
Cc1cccc(NC(=S)N=C(N)Nc2nc(C)c3ccccc3n2)c1	·	11	·	·	·
CCN(CC)CCCNC(=O)c1cc(Sc2nnc(C)s2)nc2ccccc12	1	-6	2	25*	-3
CN(C)CCCN(C(=O)c1ccc(S(=O)(=O)N2CCc3ccccc32)cc1)c1nc2c(Cl)cccc2s1	9	46*	17	-1	0
COc1ccc(NC(=S)c2ccncc2)cc1	4	82*!	0	-2	0
Cc1ccc(NC(=O)C(NC2CCCc3ccccc32)c2ccccc2)c([N+](=O)[O-])c1 (stereo unspecified)	76	46*	2	3	-3
O=C(NCc1ccccc1Cl)C1CN(c2nc3c(F)cccc3s2)C1	·	-4	·	·	·
CCOc1ccc2nc(N(CCN(C)C)C(=O)c3cc4ccccc4cc3OC)sc2c1	?	44*!	7	-1	3
O=C(CN1C(=O)c2ccccc2C1=O)Nc1nc(-c2ccc3c(c2)CCCC3)cs1	·	-3	·	·	·
CC(C)(C)C(=O)NC(Nc1cccc2cccnc12)C(Cl)(Cl)Cl (stereo unspecified)	-5	87*	9	-2	-8
c1ccc(-c2cc3ccccc3n2-c2ccccc2)cc1	·	-26	·	·	·
O=C(CF)NC(Nc1cccc2cccnc12)C(Cl)(Cl)Cl (stereo unspecified)	5	73*	5	2	2
Cc1cccc2c1NC(=O)/C2=C\C(=O)c1cccs1	-1	-9	20	3	1
COc1ccc(Oc2c(OC)cc([N+](=O)[O-])c3ncccc23)cc1	·	13	·	·	·
CC1CCc2c(sc(Nc3nc4c(F)cccc4s3)c2C(N)=O)C1 (stereo unspecified)	63	51*!	0	-1	1
SMILES	Mtb bLac sens	SSB-PriA inh	RecA splice inh	Mtb UGM inh	Rv3671c inh
Cc1ccc2oc(C(=O)N(Cc3ccc(N(C)C)cc3)C3CCS(=O)(=O)C3)c(C)c2c1 (stereo unspecified)	-10	43*	6	2	-2
CC(Cn1cnc([N+](=O)[O-])n1)=NNC(=O)c1ccc(O)cc1O	·	-12	·	·	·
COc1ccc(-c2cc(=O)[nH]c3ccccc23)cc1	3	2	·	11*	-6
N#Cc1nc(COc2ccc(Cl)cc2)oc1N1CCCCCC1	-2	52*	·	0	-1
CCOc1ccc(/C=C2\CCCc3c2nc2ccccc2c3C(=O)O)cc1OC	-15	·	-69	70*	3
c1ccc(CNCCN2CCNCC2)nc1	-1	38*	-1	0	-7
O=C(NCC1CCCO1)c1cccc2c1C(=O)c1ccc(N3CCC(Cc4ccccc4)CC3)cc1S2(=O)=O (stereo unspecified)	3	-12	·	19*	-7
CN1C2C=C3C(C#N)=C(N)C(C#N)(C#N)[C@H](c4c(F)cccc4F)[C@H]3C1CC2 (stereo partly specified)	6	-16	7	0	-2
CCc1ccc(Nc2n[n+](-c3ccccc3)c(-c3ccc(C(=O)O)cc3)s2)cc1	3	-5	2	1	-5
Cc1ccc2c(C)c(C(=O)N(Cc3ccc(N(C)C)cc3)C3CCS(=O)(=O)C3)oc2c1 (stereo unspecified)	4	39*	9	-3	10
Cn1nc(-c2ccccc2)c(N2CCCCC2)cc1=O	-5	-3	3	0	0
FC(F)(F)c1nnc(-c2ccccc2)nc1Sc1ccc(Cl)cc1	97	-11	23	0	0
